Measurements taken from PubChem BioAssay (NCATS).
Several values for one entry are separate records, joined by “and”; a condition that tells them apart may be missing. Equal entries are not always repeated. Records with an inconclusive call do not appear. More than one record can exist for a structure, and the calls need not agree. Activity calls are given as the source filed them. Calls come from the whole dose curve; as a rule, active = well fitted curve in the direction sought with a large enough effect; inconclusive = small, poorly fitted or top-dose-only effect, or another doubt; inactive = no such curve, though single readings can be large; an effect the other way counts as inactive or inconclusive.

Key:
[1] = target: Cytochrome P450 3A7 (Homo sapiens) (UniProt P24462); assay: Cytochrome P450 family 3 subfamily A member 7 (CYP3A7) small molecule antagonists: luciferase biochemical qHTS assay (AID 1963596); note: % is set by controls: 0 for no effect and ±100 for the full control effect; nearly all actives have a fitted effect of over 40% in size
Chain of Cytochrome P450 3A7 (Homo sapiens) (P24462 whole entry, looked up): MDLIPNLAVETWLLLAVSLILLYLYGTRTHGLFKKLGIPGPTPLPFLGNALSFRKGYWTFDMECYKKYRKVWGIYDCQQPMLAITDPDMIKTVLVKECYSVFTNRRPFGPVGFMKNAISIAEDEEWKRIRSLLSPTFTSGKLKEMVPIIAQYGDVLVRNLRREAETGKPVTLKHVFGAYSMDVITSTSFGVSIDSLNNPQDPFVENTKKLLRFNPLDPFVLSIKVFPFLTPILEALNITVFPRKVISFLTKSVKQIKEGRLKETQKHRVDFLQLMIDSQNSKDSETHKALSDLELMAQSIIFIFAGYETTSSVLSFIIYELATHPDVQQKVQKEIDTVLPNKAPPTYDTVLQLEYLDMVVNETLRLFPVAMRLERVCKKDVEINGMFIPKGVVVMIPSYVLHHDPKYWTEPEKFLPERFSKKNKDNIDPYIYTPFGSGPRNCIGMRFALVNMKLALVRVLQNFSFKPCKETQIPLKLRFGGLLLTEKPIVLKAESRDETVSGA
Summary of the method: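 P450-Glo luminescent assay: CYP3A7 enzyme converts a proluciferin substrate to luciferin, detected by luciferase reagent; light proportional to activity. Compounds in DMSO preincubated 10 min with enzyme-substrate mix at room temperature, then NADPH regeneration added for 1 h.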

[2] = Viability qHTS for spleen associated tyrosine kinase inhibitor (SYKi) naive MV4-11 cells (AID 1963823); note: nearly all actives have a fitted effect of over 40% in size; note: potency is the fitted concentration of half-maximal effect
Summary of the method: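 Cells: MV4-11, SYK inhibitor naive, 500 per well. Treatment: library compounds, 72 hr, 37 C, 5% CO2. Read-out: CellTiter-Glo luminescence after 10 min RT.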

[3] = Viability qHTS for spleen associated tyrosine kinase inhibitor (SYKi) drug resistant MV4-11 cells (AID 1963824); note: nearly all actives have a fitted effect of over 35% in size; note: potency is the fitted concentration of half-maximal effect
Summary of the method: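 CellTiter-Glo luminescence, read 10 min after reagent addition, reports viability after a 72 hr compound exposure. Cells are an MV4-11 line made resistant to SYK inhibition, seeded at 500 per well onto compound-containing plates.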

[4] = Cellular viability qHTS for adrenocortical cancer (ACC) cell line SW-13 (AID 1963989); conditions: SW-13 ACC cells viability, CellTiter-Glo, 48 h; activity (max response): stronger effect = lower value; note: nearly all actives have a fitted effect of over 65% in size; note: potency is the fitted concentration of half-maximal effect;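 for activity (max response): cells grown in serum-free medium with ITS supplement; % is set by controls: 0 for no effect and ±100 for the full control effect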
Summary of the method: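 IC50 and maximal-response values come from four-parameter logistic fits of titration data. SW-13 cells in serum-free medium received compounds (up to 46 uM final) for 48 h before CellTiter-Glo luminescence.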

[5] = Cellular viability qHTS for adrenocortical cancer (ACC) cell line NCI-H295R (AID 1963990); note: nearly all actives have a fitted effect of over 60% in size; note: potency is the fitted concentration of half-maximal effect
Summary of the method: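 Adrenocortical carcinoma cells, suspended at 300 000 cells/mL in serum-free DMEM plus ITS, rested overnight before pin transfer of compound. After two days' incubation, ATP-dependent luminescence was recorded and curve-fitted.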

CN1Cc2cc(C(=O)N3CCC(C4CCNCC4)CC3)ccc2NC(CC(=O)O)C1=O (stereo not given)
inactive: Potency [1] | Potency [2] | Potency [3] | activity (max response) [4] 10.5% | Potency [5]

CN1CCN(C2CCN(C(=O)Nc3cc(Oc4ccc(NC(=O)C5(C(=O)Nc6ccc(F)cc6)CC5)c(F)c4)ccn3)CC2)CC1
inactive: Potency [1]
active: Potency [2] 65.1 nM and 93.4 nM | Potency [3] 116 nM and 132 nM | Potency [4] 28.2 µM | Potency [5] 25.1 µM

O=C1O[C@H](CO)[C@@H](O)[C@H](O)[C@H]1O
inactive: Potency [1] | Potency [2] | Potency [3] | activity (max response) [4] 5.91% | Potency [5]

CCN(CC)C(=O)Nc1ccc(OCC(O)CNC(C)(C)C)c(C(C)=O)c1 (stereo not given)
inactive: Potency [1] | Potency [2] | Potency [3] | activity (max response) [4] 12% | Potency [5]

CC1CCN(CCCC(=O)c2ccc(F)cc2)CC1
inactive: Potency [1] | Potency [2] | Potency [3] | activity (max response) [4] -0.695% | Potency [5]

CC[C@H]1OC(=O)[C@H](C)[C@@H](O[C@H]2C[C@@](C)(OC)[C@@H](O)[C@H](C)O2)[C@H](C)[C@@H](O[C@@H]2O[C@H](C)C[C@H](N(C)C)[C@H]2O)[C@](C)(O)C[C@@H](C)CN(C)[C@H](C)[C@@H](O)[C@]1(C)O
inactive: Potency [1] | Potency [2] | Potency [3] | activity (max response) [4] -23.1% | Potency [5]

N#CCC(=O)NN
inactive: Potency [1] | Potency [2] | Potency [3] | activity (max response) [4] 8.55% | Potency [5]

Nc1ccc(C(=O)O)cc1
inactive: Potency [1] | Potency [2] | Potency [3] | activity (max response) [4] 6.83% | Potency [5]

CC[C@H]1CN2CCc3cc(OC)c(OC)cc3[C@@H]2C[C@@H]1C[C@H]1NCCc2cc(OC)c(OC)cc21
active: Potency [2] 106 nM and 83.3 nM | Potency [3] 133 nM and 93.4 nM | Potency [4] 231 nM and 447 nM | Potency [5] 146 nM and 282 nM
inactive: Potency [1]

O=C(c1ccccc1)C(O)c1ccccc1 (stereo not given)
inactive: Potency [1] | Potency [2] | Potency [3] | activity (max response) [4] 11.7% | Potency [5]

CNC(=O)c1c(I)c(NC(C)=O)c(I)c(C(=O)O)c1I
inactive: Potency [1] | Potency [2] | Potency [3] | activity (max response) [4] 10% | Potency [5]

CC(=O)Oc1c(C)c(C)c2c(c1C)CC[C@@](C)(CCC[C@H](C)CCC[C@H](C)CCCC(C)C)O2
inactive: Potency [1] | Potency [2] | Potency [3] | activity (max response) [4] 2.68% | Potency [5]

Cc1ccc(=O)n(-c2ccccc2)c1
inactive: Potency [1] | Potency [2] | Potency [3] | activity (max response) [4] 13.5% | Potency [5]

C=C1[C@H](CO)[C@@H](O)C[C@@H]1n1cnc2c(=O)[nH]c(N)nc21
inactive and 16.4 µM (active): Potency [2]
inactive: Potency [1] | Potency [3] | activity (max response) [4] -5.41% | Potency [5]

CC(N=C(NC#N)Nc1ccncc1)C(C)(C)C (stereo not given)
inactive: Potency [1] | Potency [2] | Potency [3] | activity (max response) [4] 1.19% | Potency [5]

CC(C)CCCC(C)NCCC(C)C (stereo not given)
inactive: Potency [1] | Potency [2] | Potency [3] | activity (max response) [4] -7.26% | Potency [5]

CCOC(=O)C(=O)c1csc(NC=O)n1
inactive: Potency [1] | Potency [2] | Potency [3] | activity (max response) [4] 8.44% | Potency [5]

O=C(O)Cc1cccc2ccccc12
inactive: Potency [1] | Potency [2] | Potency [3] | activity (max response) [4] 3.96% and 12.8% | Potency [5]

Cc1ccc(-c2ccc3ncc4c(c3n2)n(C2CCN(C(=O)[C@H](C)O)CC2)c(=O)n4C)cn1
inactive: Potency [1]
active: Potency [2] 65.1 nM | Potency [3] 58 nM | Potency [4] 0.794 µM | Potency [5] 0.141 µM

CC1(C)[C@@H](OC(=O)CCC(=O)O)CC[C@]2(C)[C@H]3C(=O)C=C4[C@@H]5C[C@@](C)(C(=O)O)CC[C@]5(C)CC[C@@]4(C)[C@]3(C)CC[C@@H]12
inactive: Potency [1] | Potency [2] | Potency [3] | activity (max response) [4] 2.49% | Potency [5]

Cc1ccc(S(=O)(=O)NC(=O)NC2CCCCC2)cc1
inactive: Potency [1] | Potency [2] | Potency [3] | activity (max response) [4] 8.41% | Potency [5]

Clc1ccc2nsnc2c1NC1=NCCN1
inactive: Potency [1] | Potency [2] | Potency [3] | activity (max response) [4] -2.56% and -8.39% | Potency [5]

O=C(O)Cc1ccc(-c2ccccc2)cc1
inactive: Potency [1] | Potency [2] | Potency [3] | activity (max response) [4] 3.26% | Potency [5]

CC(=O)Nc1ncc([N+](=O)[O-])s1
inactive: Potency [1] | Potency [2] | Potency [3] | activity (max response) [4] 10.5% | Potency [5]

CCN(CC)CCNC(=O)c1cc(S(C)(=O)=O)ccc1OC
inactive: Potency [1] | Potency [2] | Potency [3] | activity (max response) [4] 12.2% | Potency [5]

C=CC(=O)Nc1cccc(Nc2nc(Nc3ccc(N4CCN(C(C)=O)CC4)cc3OC)ncc2C(F)(F)F)c1
inactive: Potency [1]
active: Potency [2] 1.64 µM and 1.05 µM | Potency [3] 1.84 µM and 1.86 µM | Potency [4] 2.24 µM | Potency [5] 3.55 µM

C[C@H]1COc2c(C3(N)CC3)c(F)cc3c(=O)c(C(=O)O)cn1c23
inactive: Potency [1] | Potency [2] | Potency [3] | activity (max response) [4] -1.24% | Potency [5]

NC(=O)c1ncn([C@@H]2O[C@H](CO)[C@@H](O)[C@H]2O)c1N
inactive: Potency [1] | Potency [2] | Potency [3] | activity (max response) [4] 3.4% and 2.54% | Potency [5]
